Experimental data reported in PubChem BioAssay AID588 (National Center for Advancing Translational Sciences (NCATS), 2007).
In all, about 59,000 compounds went through this assay and about 25 (0.04%) were called active. How the calls were made is not given here. What follows is part of a selection rich in actives, with near analogues and random picks from the rest.

Assay: qHTS Assay for Spectroscopic Profiling in Resorufin Spectral Region
Conditions: Compound fluorescence, resorufin region 547/598 nm, buffer
Text: NIH Molecular Libraries Screening Centers Network [MLSCN] NIH Chemical Genomics Center [NCGC] […] Occasionally, the artifactual effect may originate from the compound#s own spectral or other biophysical properties which generally tend to track its assay concentration. Pre-screening/profiling the library with respect to the compounds# spectral properties should help one exclude false positives early on. While the most informative fluorescent profiling data set is obtained by performing a full excitation and emission scan of each well by using a monochromator-based plate reader, such an approach is practical only on a very limited scale as scanning each well requires long time. An alternative approach, applied here, is to perform plate reader scans using selected excitation and emission wavelength pairs to generate a multidimensional relational database that correlates compound concentration and the respective relative fluorescence intensity at a given wavelength set. A standard curve of resorufin present on each plate as six-point concentration series, was used to compute a normalized fluorescence response, termed dye-equivalent concentration, for each compound at each concentration.
NCGC Assay Protocol Summary: Buffer: 100 mM Tris buffer, pH 8.0 Dye standard plate: The wells in columns 1 through 4 of a Kalypsys polypropylene 1536-well compound plate were filled with standard solutions of fluorophore corresponding to the spectral region of interest. Solutions of resorufin were placed in the following wells: M1, N1: 3 mM, M2, N2: 300 uM, M3, N3: 30 uM, M4, N4: zero (DMSO), O1, P1: 3 uM, O2, P2: […], O3, P3: 300 nM, O4, P4: zero (DMSO). Assay Steps: Six uL of buffer were dispensed to 1536-well Greiner black plates. Compounds and dye standards (23 nL) were transferred via Kalypsys PinTool. The plates were incubated for 15 min at room temperature, and then read on ViewLux (Perkin-Elmer) High-throughput CCD imager using 547 nm and 598 nm excitation and emission filter set. Keywords: NIH Roadmap, MLSCN, MLI, MLSMR, qHTS, NCGC, Resorufin, Fluorescent Profiling.

Max dye-equivalent concentration, inactive:
COc1cccc(Cn2c(=O)c(-c3cc(F)cc(F)c3)nc3cnc(OC)nc32)c1
CCc1c(C)nc2ncnn2c1N1CCC(C(=O)NCc2ccc3c(c2)OCO3)CC1
CCOC(=O)c1c(C)[nH]c(C)c1C(=O)CSc1nc(N)cc(N)n1
COc1ccc(S(=O)(=O)NC(CC(=O)NCc2ccccc2OC)c2ccco2)cc1 (centres undefined)
COc1cccc(OCC(O)CN2CCN(CCO)CC2)c1 (centres undefined)
Cc1ccc(CNC(=O)C2CC(=O)N(C3CCCCCCC3)C2)cc1 (centres undefined)
CCOc1ccc(C(C)C)cc1S(=O)(=O)n1nc(C)cc1C
CCOc1ccccc1-n1c(SCC(=O)NCc2ccco2)nnc1-c1ccncc1
O=C(O)C1OC(C(=O)O)C2C1C(F)(F)C2(F)F (centres undefined)
CC(=O)OC(C(=O)NCCc1ccccc1)c1cccnc1 (centres undefined)
CCOC(=O)N1CCN(C(=O)CSc2nnc(-c3c[nH]c4ccccc34)n2CCOC)CC1
Cc1ccnc(SCCn2c(Br)nc3c2c(=O)[nH]c(=O)n3C)n1
Cn1c(-c2ccc(C(=O)c3ccccc3)s2)nc2ccccc21
COCCNC(=O)c1snc2ccc(Cl)cc12
Cc1ccccc1N1CCN(S(=O)(=O)C[C@@]23CC[C@H](C[C@H]2NC(=O)[C@@H](N)CCS(C)(=O)=O)C3(C)C)CC1
Cc1noc(NS(=O)(=O)c2ccc(N3CC(O)=C(c4ccccc4)C3=N)cc2)c1C
CCOC(=O)C1CCN(C(=O)CC2C(=O)N(Cc3ccccc3)C(C)c3nc4ccccc4n32)CC1 (centres undefined)
COc1ncc2nc(-c3ccc(Cl)cc3)c(=O)n(C)c2n1
CC(C)C(NC(=O)c1cccc(S(=O)(=O)N2CCOCC2)c1)C(=O)NCCc1ccccn1 (centres undefined)
COCCn1c(=O)c(-c2ccccc2)nc2cnc(N3CCOCC3)nc21
COCCn1c(=O)[nH]c2cc(C(=O)NCc3cccnc3)ccc2c1=O
CCN(c1ccccc1)S(=O)(=O)c1cccc(C(=O)O)c1
COc1ccc(Cc2nnnn2CC(=O)O)cc1
O=C(NCc1ccco1)c1cc2sccc2n1Cc1ccc(F)cc1
O=S(=O)(NCc1ccccn1)c1ccc(Br)s1
Cc1ccc(S(=O)(=O)NCCN2CCOCC2)cc1C
CN1CCN2c3ccccc3Cc3ccccc3[C@@H]2C1
O=C(NC1CCCCC1)c1ccc2c(=O)n(CC3CCCO3)c(=O)[nH]c2c1 (centres undefined)
CCOC(=O)N1CCC(Nc2c(NCCCN3CCN(c4ccc(OC)cc4)CC3)c(=O)c2=O)CC1
Cn1c(=NC(=O)c2cnccn2)sc2ccccc21
C=CCn1c(SCc2csc(C)n2)nc2scc(-c3ccc(C)o3)c2c1=O
Cc1cccc2nc(CNc3ccc(F)cc3)cn12
COCCn1c(=O)c(-c2cccs2)nc2cnc(N3CCN(C)CC3)nc21
O=C(O)C1CC=C(Cl)CC1C(=O)NCc1ccccc1 (centres undefined)
CCC(=O)N(Cc1cc2cc(OC)ccc2[nH]c1=O)c1ccccc1C
C=CCn1c(SCC(=O)NC23CC4CC(CC(C4)C2)C3)nc(O)cc1=O
CS(=O)(=O)Nc1cccc(-c2cncnc2Nc2ccccc2)c1
CCOCCCN1C(=O)CN(C2CCCCC2)C(=O)C1c1ccc(OCC)c(OC)c1 (centres undefined)
CC(C)(CNCC(O)c1ccccc1)N1CCOCC1 (centres undefined)
Cc1cnc(CNc2cc(-c3c(C)noc3C)ncn2)cn1
CCOCC(=O)Nc1cc(OC)c(Cl)cc1OC
COc1cccc2c(C)c(C(=O)O)[nH]c12
Cn1c(SCc2c(F)cccc2Cl)nnc1-c1cnccn1
Cc1c(S(=O)(=O)O)ccc(N=Nc2c(O)c(C(=O)O)cc3ccccc23)c1Cl
O=C1C(=O)N(CCN2CCOCC2)C(c2ccccn2)/C1=C(/O)c1ccc(Cl)cc1 (centres undefined)
CCN(Cc1ccncc1)C(=O)[C@@H](CO)c1ccccc1
Cc1cc(C)nc(NC2=NCC(=O)N2c2ccc(Cl)cc2)n1
O=C(COc1ccc2c3c(c(=O)oc2c1)CCC3)NC1CCCCC1
COCCNc1ncnc2ccc(-c3ccccc3CN(C)C)cc12
CCCCNC(=O)c1ccccc1NC(=O)c1ccccc1N(C)S(C)(=O)=O
CCOc1ccc(NC(=O)CCS(=O)(=O)c2cccc3nsnc23)cc1
COc1ccccc1C1/C(=C(/O)c2ccc(OC(C)C)cc2)C(=O)C(=O)N1c1cc(C)on1 (centres undefined)
CSc1ccc(-c2c(C#N)c(N)nc3c2c(C)nn3-c2ccccc2)cc1
CCC(=O)Nc1cccc(NC(=O)CSc2nnnn2C2CCCC2)c1
CC(C)(C)c1cc(C(=O)NCc2cccnc2)ccn1
CCC(C(=O)N1CCOCC1)n1c(C(=O)OC)cc2occc21 (centres undefined)
CCN(CC(=O)NC(C)C)C(=O)CCNC(=O)c1ccc(Cl)cc1
COc1ccc(O)c(C(=O)c2cnc3onc(C(C)C)c3c2)c1
COCCN(C(=O)CCC(=O)Nc1ccccn1)C(C(=O)NCCC(C)C)c1ccc(OC)cc1 (centres undefined)
Cc1ccccc1CSc1nnc(-c2cccnc2)n1N
CO[C@@H]1/C=C\O[C@]2(C)Oc3c(C)c(O)c4c(O)c(c(CN(C)C)c(O)c4c3C2=O)NC(=O)/C(C)=C\C=C[C@@H](C)[C@@H](O)[C@H](C)[C@@H](O)[C@H](C)[C@H](OC(C)=O)[C@@H]1C
COc1ccc(CC(NC(C)=O)C(=O)NC2CCN(C(=O)Nc3ccc(C#N)cc3)CC2)cc1OC (centres undefined)
CN(C)CCNC(=O)C(C(=O)c1ccccc1)n1ccccc1=O (centres undefined)
COC(=O)c1ccc(Oc2nc(Nc3ccc(F)cc3)nc(N3CCCC3)n2)cc1
CCN1C(=O)/C(=C\N2CCN(c3cccc(Cl)c3)CC2)SC1=S
Cc1cccc(NC(=O)CSc2nc3c(c(=O)[nH]2)CCC3)c1C
CC(C)C(c1nnnn1C1CCCC1)N1CCN(c2ccccc2F)CC1 (centres undefined)
Cc1cc(C)c(C)c(S(=O)(=O)Nc2ccc(O)cc2)c1C
CCCC(=O)Nc1cc(OCC)c(NC(=O)NC2CCCCC2)cc1OCC
Cc1ccc(-n2c(Cc3cccs3)nnc2SCC(=O)OC(C)C)cc1
CC(=O)Nc1ccc(S(=O)(=O)Nc2ccc(N3CCOCC3)c(F)c2)cc1
Cc1ccc(CNC(=O)CN2CCN(Cc3ccc(Cl)cc3)C2=O)cc1
Cc1ccc(C(=O)NCC(=O)O)cc1S(=O)(=O)N1CCCCC1
Cc1ccc(C(C)C)c(OCc2nnc(SCC(=O)Nc3nccs3)n2C)c1
O=c1cc(-c2ccccc2)nc(N2CCCCC2)[nH]1
O=C(CCCn1c(=O)oc2ccccc21)Nc1cccnc1
CCCOC(=O)C1=C(C)NC2=C(C(=O)C(C(=O)OC)C(C)C2)C1c1ccc(N(C)C)cc1 (centres undefined)
CCC(=O)NC(=Nc1nc2ccccc2s1)NC(=O)CC
Cc1nc2cnc(Nc3ccccc3)nc2n(C[C@H]2CCCO2)c1=O
COc1ccc(CCNC(=O)c2ccc3c(c2)NC(=O)C(N2CCOCC2)S3)cc1OC (centres undefined)
COc1ccccc1N1CC(O)=C(c2nc3ccccc3s2)C1=N
CC(=O)N1CCC(C(=O)Nc2nc(-c3ccccc3)ns2)CC1
Cc1cccc(C)c1NC(=O)CCCSc1nnc(-c2ccco2)n1-c1ccccc1
CCOC(=O)CSc1nc2c(sc(=S)n2CCc2ccccc2)c(=O)n1Cc1ccco1
Cc1ccc(C(=O)CS(C)(=O)=O)cc1
Cc1ccc(F)cc1NC(=O)c1cccc(N(C)C)c1
COCCn1c(=O)c(-c2cccc(F)c2)nc2cncnc21
C[C@@H]1C[C@H]2[C@@H]3C[C@H](F)C4=CC(=O)C=C[C@@]4(C)[C@]3(F)[C@H](O)C[C@]2(C)[C@@]1(O)C(=O)CO
CC(CCO)Nc1nc2c([nH]1)c(=O)n(C)c(=O)n2C (centres undefined)
COc1cc(OC)cc(C(=O)NCCSCc2ccco2)c1
NS(=O)(=O)c1cc2c(cc1Cl)NC(C(Cl)Cl)NS2(=O)=O (centres undefined)
CC(c1nnc(SCC(=O)Nc2sccc2C#N)n1-c1ccc(Cl)cc1)N(C)C (centres undefined)
Cc1nc(NC(CC(C)C)C(=O)O)c2nc(C)oc2n1 (centres undefined)
COc1ccc(-n2c(SCC(=O)NCc3cccs3)nnc2-c2ccoc2C)cc1
